In ChEMBL document CHEMBL2218924, “A broad activity screen in support of a chemogenomic map for kinase signalling research and drug discovery” (Biochem J, 2013) one finds residual activity data, which are given here for one molecule.

For test [1], the target named is Tyrosine-protein kinase SYK (Homo sapiens) (UniProt P43405). Particulars: at 10 µM.
Test [2] concerns the target T1, Mitogen-activated protein kinase kinase kinase 7 (Homo sapiens) (UniProt O43318).
T1 sequence (whole entry): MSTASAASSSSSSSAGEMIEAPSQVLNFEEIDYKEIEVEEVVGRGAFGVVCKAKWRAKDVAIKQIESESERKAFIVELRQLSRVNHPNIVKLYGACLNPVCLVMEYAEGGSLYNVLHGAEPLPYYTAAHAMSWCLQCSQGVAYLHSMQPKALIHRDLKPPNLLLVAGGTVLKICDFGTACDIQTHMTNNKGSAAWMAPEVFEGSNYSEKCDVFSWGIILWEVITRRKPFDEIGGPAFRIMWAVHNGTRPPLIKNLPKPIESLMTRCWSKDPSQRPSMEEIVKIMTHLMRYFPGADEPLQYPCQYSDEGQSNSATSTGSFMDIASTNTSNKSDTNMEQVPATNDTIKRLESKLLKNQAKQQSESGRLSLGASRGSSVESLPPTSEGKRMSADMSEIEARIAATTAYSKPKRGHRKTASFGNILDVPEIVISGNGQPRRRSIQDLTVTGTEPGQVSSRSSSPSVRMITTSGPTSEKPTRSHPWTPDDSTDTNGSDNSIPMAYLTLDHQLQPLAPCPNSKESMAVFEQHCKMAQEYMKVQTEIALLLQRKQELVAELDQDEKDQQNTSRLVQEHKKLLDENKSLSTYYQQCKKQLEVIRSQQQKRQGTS
Particulars: at 1 µM.

Test [3] concerns the target T1, Mitogen-activated protein kinase kinase kinase 7 (Homo sapiens). Particulars: at 10 µM.
Test [4] addresses T2, Serine/threonine-protein kinase TAO1 (Homo sapiens) (UniProt Q7L7X3).
T2 sequence (whole entry): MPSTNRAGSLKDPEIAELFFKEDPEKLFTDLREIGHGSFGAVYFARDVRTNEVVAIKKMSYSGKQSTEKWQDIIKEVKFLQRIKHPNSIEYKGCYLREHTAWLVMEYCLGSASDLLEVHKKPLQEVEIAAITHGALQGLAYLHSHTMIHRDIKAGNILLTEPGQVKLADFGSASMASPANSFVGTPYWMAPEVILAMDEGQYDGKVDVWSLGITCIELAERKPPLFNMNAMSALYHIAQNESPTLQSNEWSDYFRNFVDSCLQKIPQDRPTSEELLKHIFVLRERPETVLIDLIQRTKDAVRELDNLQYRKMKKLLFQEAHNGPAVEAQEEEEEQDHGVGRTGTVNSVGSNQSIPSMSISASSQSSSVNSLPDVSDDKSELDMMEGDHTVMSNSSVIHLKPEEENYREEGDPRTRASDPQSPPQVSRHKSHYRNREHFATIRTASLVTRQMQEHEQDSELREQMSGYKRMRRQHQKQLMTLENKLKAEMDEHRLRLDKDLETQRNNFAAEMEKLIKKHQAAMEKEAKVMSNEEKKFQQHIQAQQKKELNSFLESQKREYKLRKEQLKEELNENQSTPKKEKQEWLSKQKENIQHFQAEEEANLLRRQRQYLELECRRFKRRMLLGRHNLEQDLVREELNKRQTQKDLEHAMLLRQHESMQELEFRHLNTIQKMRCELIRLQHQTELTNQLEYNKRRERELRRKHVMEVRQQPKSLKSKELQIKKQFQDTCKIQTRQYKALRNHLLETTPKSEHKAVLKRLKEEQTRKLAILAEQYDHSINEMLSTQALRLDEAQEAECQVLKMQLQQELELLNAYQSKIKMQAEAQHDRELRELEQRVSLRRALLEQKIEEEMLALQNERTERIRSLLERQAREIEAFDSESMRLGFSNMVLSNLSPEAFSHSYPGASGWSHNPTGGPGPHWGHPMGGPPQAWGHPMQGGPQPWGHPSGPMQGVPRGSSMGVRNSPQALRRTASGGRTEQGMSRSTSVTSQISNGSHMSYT
Particulars: at 1 µM.

The target in test [5] is T2, Serine/threonine-protein kinase TAO1 (Homo sapiens). Conditions: at 10 µM.
For test [6], the target named is T3, Serine/threonine-protein kinase TAO2 (Homo sapiens) (UniProt Q9UL54).
T3 sequence (whole entry): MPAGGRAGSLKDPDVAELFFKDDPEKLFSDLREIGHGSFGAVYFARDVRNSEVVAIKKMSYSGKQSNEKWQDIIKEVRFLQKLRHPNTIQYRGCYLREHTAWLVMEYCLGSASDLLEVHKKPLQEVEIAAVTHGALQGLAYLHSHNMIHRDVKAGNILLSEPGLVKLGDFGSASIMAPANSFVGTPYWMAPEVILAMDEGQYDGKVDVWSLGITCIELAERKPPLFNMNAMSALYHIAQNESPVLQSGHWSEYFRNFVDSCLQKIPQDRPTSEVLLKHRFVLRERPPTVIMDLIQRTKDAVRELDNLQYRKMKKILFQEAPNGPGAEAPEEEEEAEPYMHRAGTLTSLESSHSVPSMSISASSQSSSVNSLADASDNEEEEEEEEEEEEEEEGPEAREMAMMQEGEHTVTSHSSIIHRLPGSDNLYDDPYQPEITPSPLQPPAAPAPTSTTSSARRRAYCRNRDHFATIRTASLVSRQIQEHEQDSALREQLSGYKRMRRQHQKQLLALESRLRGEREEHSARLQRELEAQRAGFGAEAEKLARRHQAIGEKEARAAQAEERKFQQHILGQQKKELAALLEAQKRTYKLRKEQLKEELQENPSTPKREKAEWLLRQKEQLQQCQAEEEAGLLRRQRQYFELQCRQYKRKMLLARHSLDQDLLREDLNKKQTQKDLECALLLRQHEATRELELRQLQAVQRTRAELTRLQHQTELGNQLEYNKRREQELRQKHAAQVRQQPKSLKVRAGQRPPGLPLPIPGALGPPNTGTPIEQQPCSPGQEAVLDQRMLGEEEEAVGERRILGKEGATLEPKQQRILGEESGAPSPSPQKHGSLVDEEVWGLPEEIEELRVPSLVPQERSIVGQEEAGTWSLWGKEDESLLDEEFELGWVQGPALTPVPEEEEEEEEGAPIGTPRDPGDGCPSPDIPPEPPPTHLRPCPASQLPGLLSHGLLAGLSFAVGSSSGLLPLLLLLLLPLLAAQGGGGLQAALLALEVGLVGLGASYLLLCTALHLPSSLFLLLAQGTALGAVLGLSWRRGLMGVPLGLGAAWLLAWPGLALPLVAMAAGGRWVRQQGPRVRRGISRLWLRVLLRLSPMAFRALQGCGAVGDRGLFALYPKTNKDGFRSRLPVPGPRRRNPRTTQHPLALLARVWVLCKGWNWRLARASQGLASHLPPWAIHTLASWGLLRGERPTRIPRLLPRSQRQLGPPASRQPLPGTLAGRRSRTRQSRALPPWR
Conditions: at 1 µM.

Test [7] deals with T3, Serine/threonine-protein kinase TAO2 (Homo sapiens). Particulars: at 10 µM.
Test [8] concerns the target T4, Serine/threonine-protein kinase TAO3 (Homo sapiens) (UniProt Q9H2K8).
T4 sequence (whole entry): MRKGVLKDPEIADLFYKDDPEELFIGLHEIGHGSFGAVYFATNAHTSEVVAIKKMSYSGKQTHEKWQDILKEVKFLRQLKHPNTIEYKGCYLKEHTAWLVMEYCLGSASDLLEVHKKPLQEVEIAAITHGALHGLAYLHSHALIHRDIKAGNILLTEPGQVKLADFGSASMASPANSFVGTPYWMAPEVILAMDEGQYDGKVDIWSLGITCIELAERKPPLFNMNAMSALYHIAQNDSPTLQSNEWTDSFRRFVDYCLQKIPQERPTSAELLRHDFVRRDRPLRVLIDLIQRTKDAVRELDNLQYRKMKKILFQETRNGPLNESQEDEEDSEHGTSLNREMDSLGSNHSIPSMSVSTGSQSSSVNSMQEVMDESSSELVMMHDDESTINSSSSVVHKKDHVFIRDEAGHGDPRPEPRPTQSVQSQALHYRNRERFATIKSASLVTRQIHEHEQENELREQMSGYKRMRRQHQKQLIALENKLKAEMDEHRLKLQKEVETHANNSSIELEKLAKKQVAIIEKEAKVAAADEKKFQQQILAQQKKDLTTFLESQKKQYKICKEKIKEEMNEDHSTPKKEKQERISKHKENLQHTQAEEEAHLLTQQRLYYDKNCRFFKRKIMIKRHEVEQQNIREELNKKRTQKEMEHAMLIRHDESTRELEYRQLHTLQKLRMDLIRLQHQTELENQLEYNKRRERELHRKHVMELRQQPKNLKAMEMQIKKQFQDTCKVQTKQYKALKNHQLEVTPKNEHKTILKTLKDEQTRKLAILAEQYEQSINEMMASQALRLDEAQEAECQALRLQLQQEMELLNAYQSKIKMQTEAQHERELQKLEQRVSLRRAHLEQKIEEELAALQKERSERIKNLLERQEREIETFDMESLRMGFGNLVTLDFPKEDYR
Particulars: at 1 µM.

The target of test [9] is T4, Serine/threonine-protein kinase TAO3 (Homo sapiens). Particulars: at 10 µM.
For test [10], the target named is T5, Serine/threonine-protein kinase TBK1 (Homo sapiens) (UniProt Q9UHD2).
T5 sequence (whole entry): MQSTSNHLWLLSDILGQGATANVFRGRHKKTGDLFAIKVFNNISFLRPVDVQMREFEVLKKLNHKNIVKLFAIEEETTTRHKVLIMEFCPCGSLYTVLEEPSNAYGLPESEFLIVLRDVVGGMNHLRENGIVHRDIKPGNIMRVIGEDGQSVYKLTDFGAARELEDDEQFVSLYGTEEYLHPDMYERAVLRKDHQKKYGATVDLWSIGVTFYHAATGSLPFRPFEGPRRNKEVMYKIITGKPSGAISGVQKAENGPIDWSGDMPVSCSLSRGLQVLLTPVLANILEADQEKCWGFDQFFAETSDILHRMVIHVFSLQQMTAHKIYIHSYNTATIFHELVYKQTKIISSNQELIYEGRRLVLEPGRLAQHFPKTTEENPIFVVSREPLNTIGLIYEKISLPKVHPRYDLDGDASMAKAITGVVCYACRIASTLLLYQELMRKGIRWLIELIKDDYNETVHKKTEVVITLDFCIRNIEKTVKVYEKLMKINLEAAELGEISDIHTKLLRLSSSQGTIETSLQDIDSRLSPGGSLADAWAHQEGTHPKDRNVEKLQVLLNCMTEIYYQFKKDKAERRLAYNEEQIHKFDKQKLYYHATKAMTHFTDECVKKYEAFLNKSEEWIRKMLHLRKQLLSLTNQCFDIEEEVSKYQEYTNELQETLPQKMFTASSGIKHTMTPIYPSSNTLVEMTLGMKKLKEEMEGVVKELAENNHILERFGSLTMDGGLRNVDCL
Particulars: at 1 µM.

The structures appear in SMILES notation.

Turning to `Oc1ccc(Nc2nc(-c3ccc(Cl)cc3)cs2)cc1`, the residual activity in [1] was determined as 114%; in test [2], 112%; in test [3] it was 98%; in [4], 106%; in test [5] it was 85%; in [6] it was 118%. Moreover, the residual activity in [7] is 89%; in test [8], 99%; in test [9], 95%; in [10], 114%.
